# Bioassay records deposited in PubChem BioAssay by National Center for Advancing Translational Sciences (NCATS).
# ELG1 repair inh: qHTS screen for small molecules that inhibit ELG1-dependent DNA repair in human embryonic kidney (HEK293T) cells expressing luciferase-tagged ELG1; Potency, µM (titrated, usually from 46.1 µM), without a hit: at the highest dose activity change, negative = inhibition, usual class: inhibitors; 330,000 compounds, 2.3% hits; HEK293T ELG1-luciferase reporter, luminescence, 16 h; DNA damage induced by 5-fluorouridine; also: potency is read from the fitted curve at half-maximal effect; % is scaled to controls: 0 for no effect and ±100 for the full control effect; nearly all actives have a fitted effect of over 55% in size
#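 Reporter activity after DNA damage by 5-fluorouridine is monitored. Compound-treated cells incubate 16 hr at 37 °C, then ONE-Glo is added for 30 min before luminescence reading.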
# Gal4-VP16 FLuc: VP16 counterscreen qHTS for inhibitors of ROR gamma transcriptional activity. Drosophila S2 Gal4-VP16 UAS-luciferase, luminescence, 20 h. 310,000 compounds, 3.5% hits. Potency, µM (doses to about 53.6 µM), for the others: at the top dose activity, negative = inhibition, hits mostly inhibitors;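 also: Gal4-VP16 expression switched on by copper sulfate through the metallothionein promoter; potency is read from the fitted curve at half-maximal effect; % is scaled to controls: 0 for no effect and ±100 for the full control effect; nearly all actives have a fitted effect of over 50% in size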
# Giardia kill: Small Molecules that selectively kill Giardia lamblia: qHTS; activity change, % at 7.66 µM, hits read low; 340,000 compounds, 0.15% hits; Giardia lamblia trophozoite viability; in the data active = activity change below about -80%; inconclusive = between about -30% and that limit;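 also: parasites exposed to compound for two days anaerobically before the ATP read; % is scaled to controls: 0 for no effect and ±100 for the full control effect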
#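 Luminescence from cellular ATP indicates surviving trophozoites (100 cells/well) following 48 hrs anaerobic compound treatment at 37 deg C; signal develops 15-30 min at room temperature.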
# p53 reactivation: qHTS assay for re-activators of p53 using a Luc reporter. Potency, µM (series often up to 92.2 µM), for inactives: at the highest dose activity change, positive = activation, hits mostly activators. H1299 p53-A138V BP100-luciferase reporter, luminescence, 24 h. 320,000 compounds, 0.063% hits; also: potency is read from the fitted curve at half-maximal effect; % of control where 0% means no effect; nearly all actives have a fitted effect of over 45% in size
#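 p53-null H1299 cells stably carrying temperature-sensitive p53-A138V and a BP100-luciferase reporter were pinned with compounds (4-point, 1:5 series) and held 24 hrs at 37 deg C. Luminescence was read 10 min after detection reagent.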
# BRCA1 expr up: qHTS Assay to Identify Small Molecule Activators of BRCA1 Expression; 380,000 compounds, 1.1% hits; Potency, µM (series often up to 46.1 µM), for inactives: at the highest dose activation, usual class: activators; MCF7-BRCA1-FFLuc reporter, luminescence, 48 h; response scale: scaled: vehicle 0%, 10 µM genistein 100%; AID 624202, 2012; also: potency is read from the fitted curve at half-maximal effect; nearly all actives have a fitted effect of over 80% in size
#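 Luminescence from a BRCA1-driven firefly luciferase in MCF7 cells was the read-out, taken 15 min after substrate addition following 48 h compound exposure at 37 °C. Data were normalized to a 10 microM genistein control and DMSO vehicle.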
# RORgamma inh: qHTS for inhibitors of ROR gamma transcriptional activity; Nuclear receptor ROR-gamma (Mus musculus), P51450; Drosophila S2 Gal4-RORgamma UAS-luciferase reporter, 20 h; Potency, µM (titrated, usually from 53.6 µM), for inactives: at the highest dose activity change, negative = inhibition, most hits filed as inhibitors; 310,000 compounds, 5.4% hits; also: potency is read from the fitted curve at half-maximal effect; % is scaled to controls: 0 for no effect and ±100 for the full control effect; nearly all actives have a fitted effect of over 60% in size
# Target sequence (P51450 whole entry, looked up, the tested form may be a part): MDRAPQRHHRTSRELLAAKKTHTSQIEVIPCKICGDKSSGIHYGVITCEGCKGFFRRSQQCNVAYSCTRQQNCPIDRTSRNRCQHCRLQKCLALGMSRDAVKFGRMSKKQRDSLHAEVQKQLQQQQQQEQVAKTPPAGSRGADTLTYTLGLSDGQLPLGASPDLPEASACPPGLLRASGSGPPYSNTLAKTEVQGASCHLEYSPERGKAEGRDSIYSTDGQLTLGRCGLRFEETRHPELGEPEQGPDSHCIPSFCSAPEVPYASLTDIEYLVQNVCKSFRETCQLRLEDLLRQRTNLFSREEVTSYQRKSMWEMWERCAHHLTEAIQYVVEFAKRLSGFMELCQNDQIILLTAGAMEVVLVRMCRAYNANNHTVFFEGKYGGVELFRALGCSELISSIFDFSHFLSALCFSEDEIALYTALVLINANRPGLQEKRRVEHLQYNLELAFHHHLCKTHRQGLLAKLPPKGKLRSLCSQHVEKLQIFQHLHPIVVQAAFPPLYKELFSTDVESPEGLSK
#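 ROR gamma transcriptional activity was tracked as Gal4-UAS luciferase output in stably transfected Drosophila Schneider cells, with compound added 1 hr before 700 uM copper sulfate induction and a 20 hr ambient-temperature incubation.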
# An asterisk follows results filed as active; ? = inconclusive; . = no result shown. This is a sample that favours compounds with a hit; in the whole collection about 7.6% have one here. Unless noted, calls follow the shape of the dose curve; as a rule, active = well fitted curve in the direction sought with a large enough effect; inconclusive = small, poorly fitted or top-dose-only effect, or another doubt; inactive = no such curve, though single readings can be large; an effect the other way counts as inactive or inconclusive.
SMILES,ELG1 repair inh,Gal4-VP16 FLuc,Giardia kill,p53 reactivation,BRCA1 expr up,RORgamma inh
O=C(NCc1ccco1)C12CC3CC(CC(C3)C1)C2,-3.8%,-7.6%,3.7,-1.1%,0.3%,9.0%
CCOC(=O)c1ccc(NC(=O)C23CCC(C)(C(=O)O2)C3(C)C)cc1 (stereo not drawn),?,0.0%,-9.4,?,10µM*,24.9%
N#Cc1ccc(-c2cn3c(n2)SCC3)cc1,?,-12.8%,-2.9,17.7%,95.2%,0.1%
O=C(Nc1ccc(NC(=O)C2CC2)cn1)c1ccccc1,?,0.1µM*,?,16.6%,?,12.6µM*
O=C(N/N=C/c1cccs1)C(=O)Nc1cccc(Cl)c1,?,10µM*,17.6,2.6%,49.0%,3.16µM*
CCC1CCCCN1C(=O)COC(=O)c1cccs1 (stereo not drawn),29.4%,.,-24.0,27.1%,-8.7%,.
S=C(NCc1cccc(Cl)c1)NC1CCCCC1,-12.9%,14.1µM*,-6.4,6.6%,-6.6%,2.82µM*
C(=N\NCc1ccccc1)/c1ccc2ncccc2c1,?,-25.5%,12.1,9.9%,32.9%,4.0%
O=C(Nc1ccc(Cl)cc1)c1nc[nH]c1C(=O)NCCCNC(=O)c1[nH]cnc1C(=O)Nc1ccc(Cl)cc1,2.59µM*,.,.,8.9%,.,.
CC(=O)c1ccc(NC(=S)NCCCN2CCOCC2)cc1,-5.6%,7.1%,3.3,-1.0%,9.9%,0.5%
CCOc1ccc(-c2[nH]ncc2-c2ccc(Cl)cc2)c(O)c1,-5.4%,?,10.3,-5.4%,-11.6%,11.2µM*
CC(NC(=S)Nc1ccccc1Cl)C(c1cccs1)N1CCCC1 (stereo not drawn),0.3%,?,-3.9,-5.6%,8.1%,7.94µM*
Cc1ccc(C(=O)N2N=C(c3ccccc3)CC2(O)C(F)(F)F)o1 (stereo not drawn),-3.6%,-10.9%,3.4,2.9%,29.7%,-3.9%
Cc1ccc(NC(=O)c2ccc3ncsc3c2)cc1S(=O)(=O)N(C)C,?,7.08µM*,.,2.5%,.,7.94µM*
CCOC(=O)c1ccc(NC(=S)NC(=O)C2CCCC2)cc1,-2.7%,7.08µM*,-11.5,-5.7%,25.7%,7.08µM*
COc1cc(CN2CCN(c3cccc(C)c3C)CC2)cc(OC)c1O,0.1%,1.3%,-10.5,0.5%,4.8%,6.3%
CC1=C(C)/C(=N\OS(=O)(=O)c2ccccc2)C=CC1=O,?,2.51µM*,10.6,-17.5%,-92.7%,2.51µM*
COC(=O)c1ccc(NC(=O)c2ccc3c(c2)C(=O)N(Cc2cccnc2)C3=O)cc1,2.6%,?,10.8,?,10.1%,?
CCCCNC(=S)NC(C)(C)CO,3.1%,5.2%,2.9,13.3%,-3.2%,3.9%
N#Cc1ccc(Sc2nc3ccccc3[nH]2)cc1C#N,?,?,1.5,38.5%,-38.0%,-11.6%
CCCC1CCC(C(=O)n2nc(N)c3cc4ccc(OC)cc4nc32)CC1 (stereo not drawn),5.8µM*,-2.1%,18.9,-4.3%,22.7%,-8.8%
COc1cc(OC)c(-c2nc(-c3ccncc3)no2)cc1OC,?,-4.6%,-1.3,.,-1.6%,34.5%
O=C(CSc1nc2ccc(N3CCOCC3)cc2c(=O)n1CCc1ccccc1)NCC1CCCO1 (stereo not drawn),?,12.6µM*,16.2,3.8%,0.0%,5.62µM*
Cn1cccc1/C=N/NC(=O)c1ccccn1,?,0.7%,1.3,16.7%,10µM*,-3.8%
